# From PubChem BioAssay AID1852 (Sanford-Burnham Center for Chemical Genomics, 2009)
# Hit rate of the full screen: of about 2,500 compounds, about 1,100 (44%) were called active. The set was probably picked from earlier hits. This is one part of the list. Unmarked numbers belong to inactive results.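 How the source made its calls: active means inhibition above 50% at 4 µM in the single-point screen; inactive means inhibition of 50% or less.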
# Assay: TNF-a-driven NF-kB reporter inhibitors, primary screen, selectivity assay for NOD1/NOD2 signaling inhibitor project, cell-based, HEK293T NF-kB-Luc, luminescence (AID 1852)
# Conditions: TNF-a induced, 14 h, at 4 µM, stronger effect = higher value
row,Compound,inhibition
1,O=C(CCl)Nc1ccccc1Sc1ccc(Cl)cc1,33.5%
2,CCOC(=O)c1ccc(NC(=O)c2sc3nc(N4CCOCC4)c4c(c3c2N)CCCC4)cc1,-98.3%
3,Oc1ccc(Oc2ccc3c(C(F)(F)F)cc(C(F)(F)F)nc3n2)cc1,45.2%
4,NC(=O)c1cc2ccncc2c2ccccc12,90.8% (active)
5,COC(=O)C1CCCCN1C(=O)c1cc(COc2cccc3cnccc23)on1 (centres undefined),53.1% (active)
6,O=c1c2cc(Br)ccc2nc(-c2ccc(Cl)cc2)n1O,-30%
7,S=C(NCCc1ccccc1)Nc1cccc2cnccc12,69.1% (active)
8,Cc1ccccc1Nc1nc(N)nc(CCl)n1,24.8%
9,O=C(NNC(=O)c1ccccc1OCc1ccccc1)c1ccccc1O,77.9% (active)
10,O=C(Nc1ccc(N2CCN(C(=O)c3ccco3)CC2)c(Cl)c1)c1cc2ccccc2o1,99.1% (active)
11,CCOC(=O)c1c(NC(=O)CSc2ncn[nH]2)sc(C)c1C,37.2%
12,C/C(=N\NC(=O)C(c1ccccc1)c1ccccc1)c1ccccn1,103% (active)
13,CC[n+]1c(C=C2C=C(C)OC(C)=C2)sc2ccccc21,57.8% (active)
14,CCOc1ccc(NS(=O)(=O)c2ccc3[nH]c(=O)[nH]c3c2)cc1,88.5% (active)
15,NC(=O)c1sc2nc3c(c(-c4ccco4)c2c1N)CCCC3,83.5% (active)
16,Cc1ccc(C)c(N=Nc2ccc(O)c3ncccc23)c1,42.5%
17,N#Cc1c(-c2cccs2)nc(SCc2ccc(Cl)cc2)[nH]c1=O,31.4%
18,COc1ccc(CCNc2oc(COc3ccc(Br)cc3)nc2C#N)cc1OC,24.5%
19,C=CS(=O)(=O)c1ccc(Oc2ccc(S(=O)(=O)C=C)cc2)cc1,103% (active)
20,COc1ccc(-n2ncc3c(N(C)C4CCCCC4)ncnc32)cc1,23.2%
21,C/C(=N\NC(=O)c1ccccc1Cl)c1ccccn1,97.3% (active)
22,O=C1C=C(N2CCOCC2)c2ccccc2C1=O,23.7%
23,COc1cc(/C=C2/C(=O)NN(c3cccc(Cl)c3)C2=O)cc(OC)c1O,99.4% (active)
24,CC1C/C(=C/c2ccncc2)C(=O)/C(=C/c2ccncc2)C1 (centres undefined),106% (active)
25,O=C1NC(=O)/C(=C/c2ccccc2OCc2ccccc2)S1,16.2%

row,Compound,inhibition
1,CCOC(=O)c1oc2ccc(S(=O)(=O)n3nc(-c4ccc(OC)cc4)cc3N)cc2c1C,60.2% (active)
2,Cc1cccc(C2=NC(C(F)(F)F)(C(F)(F)F)c3c(n(-c4ccc(F)cc4)c(=O)[nH]c3=O)N2)c1,-13.7%
3,COC(=O)c1sc(NC(=O)c2cc(-c3ccccc3)nc3ccccc23)c(C#N)c1C,75.2% (active)
4,CCCCCc1cc(O)c2c(C)cc(=O)oc2c1,71.7% (active)
5,Cn1cc([N+](=O)[O-])c(C(=O)Nc2cc(Oc3ccccc3)cc([N+](=O)[O-])c2)n1,73.2% (active)
6,CCc1ccc(N(CC)c2ncnc3nc[nH]c23)cc1,82.5% (active)
7,Cc1ccc(S(=O)(=O)N2C(=O)/C(=C3\SC(=S)NC3=O)c3ccccc32)cc1,82.3% (active)
8,O=C(NC(=S)N(CCCCO)C1CCCCC1)c1sc2ccccc2c1Cl,104% (active)
9,COc1ccc(-n2c(Cc3cccn3C)nnc2SCC(=O)Nc2cccc(Cl)c2)cc1,14.7%
10,O=C(Nc1cc(S(=O)(=O)Nc2ccccc2Cl)ccc1O)c1cc2c(s1)CCCC2,36.1%
11,COc1ccccc1N1CCN(c2nc(C)nc3c2oc2ccccc23)CC1,68.6% (active)
12,S=C(N/N=C/c1ccc2ncccc2c1)Nc1cccnc1,29.3%
13,O=C(NCCc1ccccc1)C(c1cccs1)N(C(=O)CCl)c1ccc(Cl)cc1 (centres undefined),24.6%
14,COc1ccc(C)cc1NC(=O)c1sc2ncnc(N3CCN(c4ccccn4)CC3)c2c1C,-10%
15,Cc1ccc(NC(=O)C2CCCN(c3ncnc4c3nc3n4CCCCC3)C2)nc1 (centres undefined),92.6% (active)
16,Cc1ccc(Cc2cnc(N3C(=N)SC(c4ccccc4)C3=O)s2)cc1 (centres undefined),99.6% (active)
17,CCS(=O)(=O)c1ncc(Cl)c(C(=O)Nc2ccc(C)cc2)n1,99.2% (active)
18,COc1cccc(/C=N/NC(=O)CNC(=O)C(c2ccccc2)c2ccccc2)c1O,92.3% (active)
19,O=c1c2cc(Br)ccc2nc(-c2cccc(C(F)(F)F)c2)n1O,65% (active)
20,CCn1c(=O)cc(SCC(=O)Nc2ccc(C)cn2)c2ccccc21,35.4%
21,Cc1ccc(-c2c3c(nc4sc(C(N)=O)c(N)c24)CCC3)cc1,82.9% (active)
22,CCCCC(=O)/C=C/n1c(=S)oc2ccccc21,-6.6%
23,COC(=O)CCS(=O)(=O)c1nc(-c2ccccc2)cc(C(F)(F)F)n1,55.5% (active)
24,CCOC(=O)c1c(-c2ccccc2)csc1NC(=O)CSc1nc(N)cc(N)n1,61.5% (active)
25,CC(C)c1ccc(S(=O)(=O)c2cc3cc(Br)ccc3oc2=O)cc1,32.3%

row,Compound,inhibition
1,O=c1nc(/C=C/c2cc([N+](=O)[O-])ccc2Cl)cc(C(F)(F)F)[nH]1,-16.6%
2,O=C(CSc1nc2ccccc2c(=O)[nH]1)Nc1ccccc1C(F)(F)F,21.5%
3,O=[N+]([O-])c1cccc(S(=O)(=O)NCc2ccncc2)c1,42.3%
4,Cc1ccc(Cl)c(NC(=O)COC(=O)c2ccccc2C(=O)c2ccc(Cl)c([N+](=O)[O-])c2)c1Cl,84.2% (active)
5,Cn1c(=O)c2c(nc(Oc3ccc4ccccc4c3)n2C)n(C)c1=O,40.5%
6,Cc1cc(Cl)c(S(=O)(=O)N2CCCCCC2)cc1OCC(=O)NC1CCCCC1,55.3% (active)
7,COc1ccc(-c2cc(C(F)(F)F)nc(S(=O)(=O)CCCC(=O)Nc3cccc(O)c3)n2)cc1OC,81.5% (active)
8,C=CCn1c(O)c(N=NC(=S)Nc2cccc(OC)c2)c2ccccc21,12%
9,O=c1cc(-c2ccccc2Cl)oc2c(NS(=O)(=O)c3cc(Cl)cc(Cl)c3O)ccc(O)c12,82.6% (active)
10,COc1ccc(-c2csc3nc(-c4ccccc4)oc(=O)c23)cc1OC,-3.3%
11,O=C(NC(=S)N1CCN(c2ccc(F)cc2)CC1)c1cccs1,11.7%
12,N#CC1=C(N)N2C(=C(C#N)C1c1ccc(Br)cc1)Nc1ccccc12 (centres undefined),86.9% (active)
13,O=C(NCc1ccccc1)C1=C[C@@H](c2csc3ccccc23)C[C@@H](OCCCCO)O1,69.1% (active)
14,CC(Sc1nnc2c(n1)[nH]c1ccccc12)C(=O)N(C)C1CCCCC1 (centres undefined),32.3%
15,COc1ccc(CCN2C(=S)N(c3ccc(Cl)cc3)C(=O)C2CC(N)=O)cc1OC (centres undefined),17.3%
16,C/C(=N\NC(=O)c1ccccc1F)c1ccccn1,49.5%
17,O=C(Nc1ccc(Cl)c(S(=O)(=O)N2CCOCC2)c1)c1ccc(OCC2CCCO2)cc1 (centres undefined),94.7% (active)
18,COc1ccc(NC(=S)NC(NC(=O)c2ccc(Cl)cc2Cl)C(Cl)(Cl)Cl)c([N+](=O)[O-])c1 (centres undefined),34.9%
19,Cc1ccccc1-c1nc(CS(=O)(=O)CC(=O)NCCc2ccccc2)c(C)o1,10%
20,O=[N+]([O-])c1ccc(O)c(/C=N/Nc2ccccc2[N+](=O)[O-])c1,69.5% (active)
21,Cc1ccc(NC(=O)Nc2nnc(-c3ccncc3)s2)cc1,27.4%
22,COc1ccc(CCNc2cc(N3CCN(C(=O)c4ccccc4F)CC3)ccc2[N+](=O)[O-])cc1OC,85.7% (active)
23,COc1ccc(-c2cc(C)no2)cc1S(=O)(=O)N1CCN(c2ccccc2F)CC1,49.7%
24,CC(Oc1ccc(Br)cc1)c1nc2c3ccccc3nc(=S)n2[nH]1 (centres undefined),101% (active)
25,CC(C)NC(=O)c1ccc(Sc2ccccc2)c([N+](=O)[O-])c1,16.7%

row,Compound,inhibition
1,CSC(=S)N/N=C/c1ccc(Br)cc1,3.9%
2,CCOC(=O)c1c(C)[nH]c(C)c1C(=O)CSc1nc2ccccc2c(=O)n1-c1ccc(CC)cc1,-1.6%
3,O=C(Nc1ccc(-c2nc3ncccc3o2)cc1)c1ccc([N+](=O)[O-])o1,27.5%
4,O=C(Nc1ccccn1)c1ccc(-c2ccccc2)cc1,-197%
5,Cc1cccc(C(=O)Nc2sc3c(c2C(=O)O)CCCC3)c1,-8.5%
6,COC(=O)c1ccccc1OCCCOc1ccc(C)cc1OC,-116%
7,Cc1ccc(-n2c3nc(=O)[nH]c(=O)c-3cc3cc([N+](=O)[O-])ccc32)cc1C,41.9%
8,Cc1ccc(Cc2cnc(N3C(=N)SC(C)C3=O)s2)cc1 (centres undefined),103% (active)
9,Cc1cc(C(=O)CCl)c(C)n1CCc1ccc(Cl)cc1,21.1%
10,CC1=C(C(=O)OCc2ccc3c(c2)OCO3)C(c2ccc(Cl)cc2)NC(=O)N1 (centres undefined),102% (active)
11,COc1ccc(C(=O)c2c(C(F)(F)F)oc3c2C(=O)c2ccccc2C3=O)cc1OC,102% (active)
12,O=C(c1ccc(Cn2c(=S)[nH]c3ccccc3c2=O)cc1)N1CCN(c2ccccn2)CC1,17.4%
13,Cc1ccc(S(=O)(=O)/N=C2/C=C(Sc3ncn[nH]3)C(=O)c3ccccc32)c(C)c1,100% (active)
14,Cc1cc(C(=O)CSc2nc3ccccc3c(=O)n2C)c(C)n1CC1CCCO1 (centres undefined),65.9% (active)
15,Cc1ccc(S(=O)(=O)Nc2ccccc2-c2ccccc2NS(=O)(=O)c2ccc(C)cc2)cc1,-1.3%
16,CC1CCc2nc(N)c(C#N)c(-c3cccnc3)c2C1 (centres undefined),85.3% (active)
17,CCCCc1cc(=O)oc2cc(O)cc(O)c12,21.4%
18,Cc1nc(N2CCN(C(=O)COc3ccccc3)CC2)c2c(C)c(C)sc2n1,23.4%
19,O=C(NCCc1ccccc1)c1ccc2c(c1)OCCO2,48.5%
20,CCN1/C(=C/C(C)=C/c2sc3ccccc3[n+]2CC)Sc2ccccc21,71.8% (active)
21,CCOc1cc(/C=C2\CN(C)C/C(=C\c3ccc(O)c(OCC)c3)C2=O)ccc1O,65.5% (active)
22,COc1ccc2nc(N3CCCCC3)c(/C=C3\SC(=S)NC3=O)cc2c1,43.6%
23,C=CCn1c(O)c(N=NC(=S)Nc2ccccc2F)c2ccccc21,100% (active)
24,C=CCSc1nsc(NC(=O)Nc2cccc(C(C)=O)c2)n1,85.2% (active)
